Measured values published in PubChem BioAssay (NCI).
The panel holds about 79,000 compounds, 15% with a hit somewhere; the sample as a whole holds those more often. Values without a mark were called inactive. The source made the active and inactive calls. No stated cut-off is given here; in the data, active means growth inhibition above about 70%; inactive means the rest.

Tests used:
[1] = NCI Yeast Anticancer Drug Screen. Data for the mlh1 strain (AID 171);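 further: 0% = growth of vehicle-treated control cultures of the same strain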; conditions: S. cerevisiae mlh1 strain growth inhibition, hits give high values
In short: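 Vehicle-normalised growth inhibition of a repair- or checkpoint-altered yeast strain following compound treatment.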

[2] = NCI Yeast Anticancer Drug Screen. Data for the sgs1 strain (AID 173);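 further: 0% = growth of vehicle-only control cultures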; conditions: S. cerevisiae sgs1 mutant, hits give high values
In short: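 Screen format: yeast with repair or checkpoint alterations, compound exposure, growth read relative to vehicle.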

[3] = NCI Yeast Anticancer Drug Screen. Data for the mlh1 rad18 strain (AID 175); conditions: S. cerevisiae mlh1 rad18 strain growth inhibition, hits give high values
In short: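 Vehicle-treated cultures served as the reference for growth inhibition in a yeast strain carrying DNA damage repair alterations exposed to each compound.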

[4] = NCI Yeast Anticancer Drug Screen. Data for the rad18 strain (AID 177); conditions: S. cerevisiae rad18 mutant growth inhibition, hits give high values
In short: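 Test articles were incubated with altered yeast defective in DNA damage repair. Results are given as inhibition of growth versus vehicle.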

[5] = NCI Yeast Anticancer Drug Screen. Data for the rad52 strain (AID 147);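 further: 0% = growth of vehicle-treated control cultures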; conditions: S. cerevisiae rad52 mutant growth inhibition, hits give high values
In short: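 Vehicle-treated cultures served as the reference for growth inhibition of compound-exposed yeast bearing a DNA repair mutation.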

[6] = NCI Yeast Anticancer Drug Screen. Data for the wt1 strain (AID 149);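 further: 0% = growth of vehicle-treated wt1 cultures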; conditions: S. cerevisiae wt1 strain (SPY 50644) growth inhibition, hits give high values
In short: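 Growth inhibition read against vehicle controls after compound exposure of the wt1 yeast strain.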

[7] = NCI Yeast Anticancer Drug Screen. Data for the rad50EPP+ strain (AID 151);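 further: 0% = growth of vehicle-treated control cultures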; conditions: S. cerevisiae rad50 mutant strain, hits give high values
In short: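 In this screen, rad50EPP+ yeast were exposed to compounds. Growth inhibition was scored against vehicle-treated controls.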

[8] = NCI Yeast Anticancer Drug Screen. Data for the mgt1 strain (AID 153); conditions: S. cerevisiae mgt1 mutant growth inhibition, hits give high values
In short: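 mgt1 strain exposed; growth vs vehicle control recorded as inhibition.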

[9] = NCI Yeast Anticancer Drug Screen. Data for the rad50 strain (AID 155);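 further: 0% = growth of vehicle-only cultures of the same strain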; conditions: S. cerevisiae rad50 strain growth inhibition, hits give high values
In short: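 Readout: growth inhibition relative to vehicle-treated cultures. Compound exposure was carried out in a genetically defined yeast strain deficient in DNA damage repair.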

[10] = NCI Yeast Anticancer Drug Screen. Data for the mec2-1 strain (AID 157); conditions: S. cerevisiae mec2-1 strain, hits give high values
In short: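 Vehicle-treated cultures served as reference for growth inhibition of compound-exposed mec2-1 yeast.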

[11] = NCI Yeast Anticancer Drug Screen. Data for the rad14 strain (AID 159);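 further: 0% = growth of vehicle-treated control cultures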; conditions: S. cerevisiae rad14 strain growth inhibition, hits give high values
In short: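 Growth inhibition vs vehicle controls; genetically altered yeast strain (DNA damage repair defect) treated with test compounds.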

[12] = NCI Yeast Anticancer Drug Screen. Data for the sgs1 mgt1 strain (AID 161);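 further: 0% = growth of cultures given vehicle only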; conditions: S. cerevisiae sgs1 mgt1 strain, hits give high values
In short: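 Genetically altered yeast, compound exposure, growth inhibition relative to vehicle.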

[13] = NCI Yeast Anticancer Drug Screen. Data for the CLN2oe strain (AID 163);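 further: 0% = growth of vehicle-only control cultures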; conditions: S. cerevisiae CLN2oe strain, hits give high values
In short: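 Inhibition relative to vehicle-treated yeast is reported. Cells: strain with genetic alteration in cell-cycle control, grown with compound.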

[14] = NCI Yeast Anticancer Drug Screen. Data for the cln2 rad14 strain (AID 165);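 further: 0% = growth equal to vehicle treated cultures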; conditions: S. cerevisiae cln2 rad14 strain, hits give high values
In short: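 Each compound was tested on cln2 rad14 yeast. Inhibition of growth was calculated against vehicle-exposed controls.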

[15] = NCI Yeast Anticancer Drug Screen. Data for the bub3 strain (AID 167); conditions: S. cerevisiae bub3 mutant strain, hits give high values
In short: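 Readout: yeast growth inhibition, expressed relative to vehicle-only wells. The test organism is a mutant strain from a panel with lesions in DNA repair or checkpoint genes.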

[16] = NCI Yeast Anticancer Drug Screen. Data for the wt2 strain (AID 169);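 further: 0% = growth of vehicle-treated yeast cultures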; conditions: S. cerevisiae wt2 strain growth inhibition, hits give high values
In short: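 Inhibition of yeast growth was determined after compound treatment, normalised to controls receiving only vehicle.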

[17] = at 5.0 µM (retest, dose inferred, filed as 0.5)
[18] = at 50.0 µM (retest, dose inferred, filed as 5.0)

Compound: O=C1C(Cl)=C(Cl)C(Cl)(Cl)C(Cl)C1(Cl)Cl (stereo not drawn)
- growth inhibition ([1]; at 1.2 µM): 12%
- growth inhibition ([1]; at 3.7 µM): 26%
- growth inhibition ([1]; at 11.0 µM): 66%
- growth inhibition ([1]; at 33.0 µM): 99% (active)
- growth inhibition ([1]; at 100.0 µM): 99% (active)
- growth inhibition ([2]; at 1.2 µM): -7%
- growth inhibition ([2]; at 3.7 µM): 36%
- growth inhibition ([2]; at 11.0 µM): 81% (active)
- growth inhibition ([2]; at 33.0 µM): 100% (active)
- growth inhibition ([2]; at 100.0 µM): 99% (active)
- growth inhibition [3, 17]: 26%
- growth inhibition [3, 18]: 99% (active)
- growth inhibition ([3]; at 50.0 µM): 99.4% (active)
- growth inhibition ([4]; at 1.2 µM): 40%
- growth inhibition ([4]; at 3.7 µM): 73% (active)
- growth inhibition ([4]; at 11.0 µM): 90% (active)
- growth inhibition ([4]; at 33.0 µM): 99% (active)
- growth inhibition ([4]; at 100.0 µM): 99% (active)

Compound: S=c1[nH]c2c(Cl)c(Cl)c(Cl)c(Cl)c2[nH]1
- growth inhibition ([5]; at 1.2 µM): 13%
- growth inhibition ([5]; at 3.7 µM): 6%
- growth inhibition ([5]; at 11.0 µM): 45%
- growth inhibition ([5]; at 33.0 µM): 97% (active)
- growth inhibition ([5]; at 100.0 µM): 94% (active)
- growth inhibition ([6]; at 1.2 µM): 16%
- growth inhibition ([6]; at 3.7 µM): -4%
- growth inhibition ([6]; at 11.0 µM): 33%
- growth inhibition ([6]; at 33.0 µM): 98% (active)
- growth inhibition ([6]; at 100.0 µM): 96% (active)
- growth inhibition ([7]; at 1.2 µM): 13%
- growth inhibition ([7]; at 3.7 µM): 20%
- growth inhibition ([7]; at 11.0 µM): 81% (active)
- growth inhibition ([7]; at 33.0 µM): 96% (active)
- growth inhibition ([7]; at 100.0 µM): 95% (active)
- growth inhibition ([8]; at 1.2 µM): 9%
- growth inhibition ([8]; at 3.7 µM): 15%
- growth inhibition ([8]; at 11.0 µM): 78% (active)
- growth inhibition ([8]; at 33.0 µM): 99% (active)
- growth inhibition ([8]; at 100.0 µM): 93% (active)
- growth inhibition ([9]; at 1.2 µM): -5%
- growth inhibition ([9]; at 3.7 µM): -2%
- growth inhibition [9, 17]: 33%
- growth inhibition ([9]; at 11.0 µM): 59%
- growth inhibition ([9]; at 33.0 µM): 98% (active)
- growth inhibition [9, 18]: 92% (active)
- growth inhibition ([9]; at 50.0 µM): 90% (active)
- growth inhibition ([9]; at 100.0 µM): 96% (active)
- growth inhibition ([10]; at 1.2 µM): -28%
- growth inhibition ([10]; at 3.7 µM): -11%
- growth inhibition [10, 17]: 44%
- growth inhibition ([10]; at 11.0 µM): 48%
- growth inhibition ([10]; at 33.0 µM): 98% (active)
- growth inhibition [10, 18]: 98% (active)
- growth inhibition ([10]; at 50.0 µM): 91% (active)
- growth inhibition ([10]; at 100.0 µM): 96% (active)
- growth inhibition ([11]; at 1.2 µM): -11%
- growth inhibition ([11]; at 3.7 µM): 4%
- growth inhibition ([11]; at 11.0 µM): 50%
- growth inhibition ([11]; at 33.0 µM): 99% (active)
- growth inhibition ([11]; at 100.0 µM): 96% (active)
- growth inhibition [12, 17]: -10%
- growth inhibition [12, 18]: 97% (active)
- growth inhibition ([13]; at 1.2 µM): 9%
- growth inhibition ([13]; at 3.7 µM): 3%
- growth inhibition ([13]; at 11.0 µM): 48%
- growth inhibition ([13]; at 33.0 µM): 97% (active)
- growth inhibition ([13]; at 100.0 µM): 95% (active)
- growth inhibition [14, 17]: 61%
- growth inhibition [14, 18]: 95% (active)
- growth inhibition ([15]; at 1.2 µM): -5%
- growth inhibition ([15]; at 3.7 µM): 4%
- growth inhibition [15, 17]: 44%
- growth inhibition ([15]; at 11.0 µM): 66%
- growth inhibition ([15]; at 33.0 µM): 98% (active)
- growth inhibition [15, 18]: 95% (active)
- growth inhibition ([15]; at 100.0 µM): 95% (active)
- growth inhibition ([16]; at 1.2 µM): -12%
- growth inhibition ([16]; at 3.7 µM): -3%
- growth inhibition ([16]; at 11.0 µM): 24%
- growth inhibition ([16]; at 33.0 µM): 96% (active)
- growth inhibition ([16]; at 100.0 µM): 96% (active)
- growth inhibition ([1]; at 1.2 µM): 2%
- growth inhibition ([1]; at 3.7 µM): 22%
- growth inhibition ([1]; at 11.0 µM): 75% (active)
- growth inhibition ([1]; at 33.0 µM): 98% (active)
- growth inhibition ([1]; at 100.0 µM): 94% (active)
- growth inhibition ([2]; at 1.2 µM): -3%
- growth inhibition ([2]; at 3.7 µM): 10%
- growth inhibition ([2]; at 11.0 µM): 54%
- growth inhibition ([2]; at 33.0 µM): 97% (active)
- growth inhibition ([2]; at 100.0 µM): 96% (active)
- growth inhibition [3, 17]: 26%
- growth inhibition [3, 18]: 95% (active)
- growth inhibition ([3]; at 50.0 µM): 90.5% (active)
- growth inhibition ([4]; at 1.2 µM): 5%
- growth inhibition ([4]; at 3.7 µM): 12%
- growth inhibition ([4]; at 11.0 µM): 42%
- growth inhibition ([4]; at 33.0 µM): 97% (active)
- growth inhibition ([4]; at 100.0 µM): 95% (active)
